# High-throughput results (PubChem BioAssay)
# An excerpt weighted towards active compounds, which were near 11% of everything screened.
# ALDH1A1 inh = qHTS Assay for Inhibitors of Aldehyde Dehydrogenase 1 (ALDH1A1); Aldehyde dehydrogenase 1A1 (Homo sapiens), P00352; Purified ALDH1A1, NADH fluorescence, propionaldehyde substrate; Potency, µM (top dose mostly 75.3 µM), usual class: inhibitors; 220,000 compounds, 7.3% hits
# Target sequence (P00352 whole entry, looked up): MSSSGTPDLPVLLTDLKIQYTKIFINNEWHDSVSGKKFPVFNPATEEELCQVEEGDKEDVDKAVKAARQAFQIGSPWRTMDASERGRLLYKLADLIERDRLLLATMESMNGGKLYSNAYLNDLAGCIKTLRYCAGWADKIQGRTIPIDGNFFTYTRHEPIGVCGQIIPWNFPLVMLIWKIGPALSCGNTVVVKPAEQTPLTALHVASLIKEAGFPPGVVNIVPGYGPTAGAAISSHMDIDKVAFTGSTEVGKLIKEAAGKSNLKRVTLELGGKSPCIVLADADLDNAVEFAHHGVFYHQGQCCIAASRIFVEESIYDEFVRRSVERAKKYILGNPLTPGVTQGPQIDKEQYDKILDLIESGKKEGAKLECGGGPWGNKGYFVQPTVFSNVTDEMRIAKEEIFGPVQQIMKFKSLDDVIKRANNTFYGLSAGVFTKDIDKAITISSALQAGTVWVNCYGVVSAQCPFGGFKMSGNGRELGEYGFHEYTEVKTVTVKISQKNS
# HPGD inh = qHTS Assay for Inhibitors of HPGD (15-Hydroxyprostaglandin Dehydrogenase); 15-hydroxyprostaglandin dehydrogenase [NAD(+)] (Homo sapiens), P15428; purified HPGD, NADH fluorescence kinetic, PGE2 substrate; Potency, µM, hits mostly inhibitors; 150,000 compounds, 4.3% hits; AID 894, 2007
#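 20 nM HPGD preincubated 15 min at room temperature with compound in 50 mM Tris-HCl pH 8, 0.01% Tween 20. Started with 1 mM NAD+ and 30 uM prostaglandin E2; NADH fluorescence (360/450 nm) read 5 times over 30-s intervals, last minus first.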
# PNC assembly inh = High Content Assay for Compounds that inhibit the Assembly of the Perinucleolar Compartment; PC3M PTB-GFP, PNC prevalence imaging, 16 h; hits give low values; activity change (PNC), negative = inhibition, % at 10 µM; 140,000 compounds, 3.1% hits; AID 2417, 2010;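 active = readout at or below -70, meaning at least 70% loss of cells showing the perinucleolar compartment, a nuclear body marking cancer cells; inconclusive = readout between -30 and a set limit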
#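 PC3M cells stably expressing PTB-GFP, 750–1000 cells/well, treated 16 h at 37 °C with compound (23 nl of library stock), in duplicate. After paraformaldehyde fixation and Hoechst stain, imaged at 20x; PNC prevalence scored by image analysis.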
# A number is an active result; 0 = inactive; ? = inconclusive; - = not tested or not shown; [ ] = dose if it differs, or a comment. Unless noted, calls follow the shape of the dose curve; as a rule, active = well fitted inhibition curve with a large enough effect (not every such curve was filed as active); inconclusive = small, poorly fitted or top-dose-only effect, or another doubt; inactive = no such curve, though single readings can be large or run the other way.
SMILES,ALDH1A1 inh,HPGD inh,PNC assembly inh
COC(=O)c1c(NC(=O)/C=C/C(=O)O)sc(C)c1-c1ccc(C(C)C)cc1,7.9µM,-,-
O=C1C(NS(=O)(=O)c2ccc(Cl)cc2)=C(N2CCCCC2)C(=O)c2ccccc21,8.9µM,0,?
CCCCOc1ccc(Cc2n[nH]c(=S)n2N)cc1,0,2.51µM,0
Cc1ccc(OCCC(=O)NCCc2ccc(S(N)(=O)=O)cc2)cc1,0,0,0
CCCS(=O)(=O)N1CCCC(C(=O)NCCc2ccc(OC)c(OC)c2)C1 (centres undefined),0,0,-92
O=C(CCCn1c(=S)[nH]c2ccccc2c1=O)NC1CCCCC1,0,20µM,0
O=c1c2ccccc2ncn1Cc1cccc2ccccc12,0,-,-
CN(c1ccc(C(=O)N2CCCCC2)cc1)S(C)(=O)=O,0,10µM,0
COc1ccc(CN2C(=O)CC(C(=O)NCCc3ccc(S(N)(=O)=O)cc3)SC2=Nc2ccccc2)cc1 (centres undefined),0,-,-
N#Cc1cccc(-c2ccc3ncnc(N4CCNCC4)c3c2)c1,0,-,-
COc1ccc(NC(=O)CSc2nnc(Cn3cnc4ccccc43)n2C)cc1,0,0,0
CC12CCC(C(=O)NCc3ccccc3Cl)(CC1=O)C2(C)C (centres undefined),0,-,-
COc1ccc(C(=O)NCC(=O)Nc2cccc(S(=O)(=O)NCc3ccco3)c2)cc1OC,20µM,-,-
Cc1cc(C)c2c(=O)[nH]c(SCc3ccccc3)nc2n1,0,-,-
CCc1nc(N[C@@H](Cc2c[nH]c3ccccc23)C(=O)O)c2oc3ccccc3c2n1,0,0,0
COc1ccc(OC)c(NC(=O)CSc2nnc(C)n2Cc2ccccc2)c1,18µM,0,0
CCOC(=O)Cc1csc(NC(=O)NC2(C(F)(F)F)Oc3ccc(Cl)cc3O2)n1 (centres undefined),0,0,?
CCN=C1SC(CC(=O)Nc2sc(C)c(C)c2C(=O)OC)C(=O)N1CC (centres undefined),?,0,0
Cn1cc(C(=O)N/N=C/C(Br)=C\c2ccccc2)ccc1=O,?,0,0
O=C(CN(C(=O)c1cc2c(s1)CCC2)C1CCCC1)NCc1cccs1,16µM,0,0
CC1(C)CC(=O)C(CCCN2C(=O)c3ccccc3C2=O)C(=O)C1,0,0,0
O=C(CC1(O)C(=O)N(Cc2cccc3ccccc23)c2ccccc21)c1cccnc1 (centres undefined),0.112µM,0,0
COC(=O)Cc1[nH]nc2c1C1(C(=O)N(Cc3ccccc3)c3ccccc31)C(C#N)=C(N)O2 (centres undefined),20µM,0,0
COc1ccc(N(CC(=O)Nc2ccccc2F)S(=O)(=O)c2ccc(C)c([N+](=O)[O-])c2)cc1,11µM,-,-
CC1CCCCC1NC(=O)CSc1nncn1N (centres undefined),0,-,-
SMILES,ALDH1A1 inh,HPGD inh,PNC assembly inh
O=C(Nn1cnc2ccccc2c1=O)c1ccc([N+](=O)[O-])cc1,0,-,-
COc1ccc(-c2nnc(CSc3nc4ccccc4c(=O)n3CC(C)C)o2)cc1OC,?,0,0
CC1CC[C@@]23CCC4(C)[C@@]5(C)CCC6C(C)(C)C(=O)CC[C@@]6(C)C5C=C[C@@]4(OC2=O)C3C1C (some centres undefined),0,0,-
CC(=O)Nc1ccc(NC(=S)Nc2ccc(F)cc2)cc1,0,-,-
Cc1cc(NC(=O)COc2ccccc2)n(-c2ccccc2)n1,?,0,0
O=C(CN1C(=O)CCSc2ccccc21)Nc1ccc2c(c1)OCCO2,0,0,0
CCn1c(C(=O)N2CCC(C(=O)NCCCSC3CCCCC3)CC2)cc2sccc21,3.16µM,0,0
O=C(CN(Cc1ccco1)C(=O)CNS(=O)(=O)c1ccccc1)NCc1ccccc1,14.1µM,0,?
NC(=O)N1CCC2(CC1)NC(=O)N(c1ccccc1)N2,3.5µM,-,-
CSc1ncccc1C(=O)NCCc1ccc(Cl)cc1,0,-,-
O=C(NCc1ccco1)c1ccc(N2CCCCC2)c([N+](=O)[O-])c1,?,32µM,?
O=C(NNC1OC(CO)C(O)C(O)C1O)c1cccnc1 (centres undefined),0,-,-
Cc1c(NC(=O)c2cc3nc(-c4ccc(Cl)cc4)cc(C(F)(F)F)n3n2)c(=O)n(-c2ccccc2)n1C,0,0,?
O=C(Nc1ccc(Cl)cc1)C(c1ccccc1)N1CCOCC1 (centres undefined),17.8µM,-,-
O=C1N=C(N2CCOCC2)S/C1=C/c1cccs1,0,0,0
CC1(C)OC(=O)C(=CNc2ncccn2)C(=O)O1,?,0,0
CCC1SC2=NC(C)=C(C(=O)OC)C(c3ccc(C)cc3)N2C1=O (centres undefined),14.1µM,0,?
O=C(CN1CCC(O)(c2ccccc2F)CC1)NCCc1c[nH]c2ccccc12,0,0,0
Cc1ccccc1C1CC(=O)Oc2ccc(C(C)(C)C)cc21 (centres undefined),?,0,-
CN(C)S(=O)(=O)c1ccc(NC(=O)CN2CCN(C(c3ccccc3)c3ccccc3)CC2)cc1,0,-,?
O=c1c2ccccc2c2ccccc2c(=O)n1Cc1ccco1,0,0,0
Cc1ccc(NC(=O)COC(=O)C(NS(=O)(=O)c2ccc(Cl)cc2)C(C)O)cc1 (centres undefined),0,0,0
O=C(Nc1ccon1)c1ccc2c(c1)OCO2,0,18µM,?
COc1ccc(NC(=O)COc2ccc(C)cc2)c([N+](=O)[O-])c1,0,-,-
Cc1cc(/C=N\NC(=O)c2cccs2)c(C)n1-c1ccc2ncccc2c1,20µM,?,?
SMILES,ALDH1A1 inh,HPGD inh,PNC assembly inh
Cn1c(SCc2cc(=O)[nH]c3ccccc23)nnc1-c1ccc(Br)cc1,0,?,0
O=C(NCCSCc1ccco1)Nc1ccc(Cl)cc1,?,0,0
NS(=O)(=O)c1ccc(-c2ccc(/C=C3\C(=O)Nc4cc(Cl)ccc43)o2)cc1,0,-,-
CC(=O)O[C@H]1C[C@@]2(C)[C@@H](C[C@@H](O)[C@H]3[C@@]4(C)CC[C@@H](O)[C@@H](C)C4CC[C@@]32C)/C1=C(\CCC=C(C)C)C(=O)O (some centres undefined),0,0,?
Fc1ccc(Nc2ccc(-c3ccc(F)cc3)nn2)cc1,0,-,-
CCN(CC)c1ccc(NC(=O)COc2ccccc2C)cc1S(=O)(=O)Nc1ccccc1OC,12µM,28µM,0
COC(=O)c1cccc(-n2c(C)cc(C=O)c2C)c1C,0.63µM,0,0
CCOc1ccc(OCC)c(S(=O)(=O)N2CCC(C)CC2)c1,?,0,0
COc1cc(C)ccc1OCCOc1ccccc1Cl,0,?,0
CN(C)c1ccc(/C=N/c2cc(-c3ccccc3)nn2-c2ccccc2)cc1,7.9µM,0,0
Cc1ccc(N/N=C/c2ccc(N3CCOCC3)cc2)cc1C,?,?,0
Cc1ccccc1CS(=O)(=O)CCC(=O)N1CCN(c2ccc(N3CCOCC3)nn2)CC1,?,?,0
Cc1cccc(NC(=O)CCN2C(=O)C3C4C=CC(C4)C3C2=O)n1 (centres undefined),?,0,0
O=C(NCCCN1CCCC1)C1CCN(C(=O)c2cc3sccc3n2Cc2ccc(F)cc2)CC1,?,0,0
COc1cccc(CC2(CO)CCCN(Cc3[nH]c4ccc(C)cc4c3C)C2)c1 (centres undefined),22.4µM,-,-
O=C(CSc1nc2nn(-c3ccccc3)c(=O)c-2c2n1CCCCC2)NCCc1ccccc1,0,-,-
Cc1cc(/C=N/O)c(C)n1-c1ccc(Br)cc1,8.9µM,?,0
Cc1cccc(N2CCN(CC(O)COCc3cccs3)CC2)c1C (centres undefined),0,-,-115
O=C(CCSc1ccccc1)OCn1nnc2ccccc2c1=O,0,-,-
CCOC(=O)c1c(NC(=O)C(=O)N/N=C/c2ccccc2O)sc2c1CCCCC2,?,0,0
Cc1ccc(C(=O)N2CCN(c3ccc(C(F)(F)F)cn3)CC2)cc1,0,0,0
CO/N=C/c1cccn1-c1nccc(OC)c1C#N,0,-,-
O=C(N/N=C/c1cc(Br)cc(Br)c1O)c1cccc(N2CCCC2=O)c1,0,-,-
COC(=O)C(O)(NC(=O)NC(C)=O)C(F)(F)F (centres undefined),?,0,?
